# FBW7 act: activators of human E3 ligase FBW7; 0.13% of 650,000 active; AlphaScreen FBW7–phospho-cyclin E peptide binding, activator screen; AID 1259310; normalized activity (activation), % at 26.1 µM; in the data active means normalized activity above about 1.9%;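 further: purified mutant Fbw7 with reduced substrate affinity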
# MITF inh: inhibitors of human MITF | AID 1259374 | inhibition, % at 2.6 µM | O75030 | AlphaScreen MITF homodimerization, bead proximity signal | 0.91% of 650,000 active; in the data active means inhibition above about 50%
# Target sequence (O75030 whole entry, looked up): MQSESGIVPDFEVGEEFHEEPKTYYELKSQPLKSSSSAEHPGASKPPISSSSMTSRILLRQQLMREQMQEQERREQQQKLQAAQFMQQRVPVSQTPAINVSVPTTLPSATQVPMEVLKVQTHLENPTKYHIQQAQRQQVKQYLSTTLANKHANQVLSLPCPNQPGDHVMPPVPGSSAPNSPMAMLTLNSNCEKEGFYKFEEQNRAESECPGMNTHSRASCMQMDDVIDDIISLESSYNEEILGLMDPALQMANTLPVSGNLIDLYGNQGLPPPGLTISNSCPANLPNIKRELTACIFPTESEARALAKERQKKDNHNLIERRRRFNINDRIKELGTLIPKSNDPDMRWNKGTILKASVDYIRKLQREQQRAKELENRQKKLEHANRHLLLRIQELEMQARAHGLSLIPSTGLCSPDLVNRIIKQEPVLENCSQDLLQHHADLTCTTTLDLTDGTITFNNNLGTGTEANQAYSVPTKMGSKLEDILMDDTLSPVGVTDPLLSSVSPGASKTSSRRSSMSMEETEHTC
# TEAD-YAP block: TEAD-YAP interaction inhibition. AID 1259422. inhibition, % at 9.12 µM. HEK-TIYL cells, TEAD-Gal4/YAP UAS-luciferase luminescence. 1.4% of 640,000 active; in the data active means inhibition above about 32%
# GPR151 activ: human GPR151 activation | Q8TDV0 | PathHunter beta-arrestin GPR151 cells, luminescence | activation, % at 11.2 µM | 1% of 650,000 active; in the data active means activation above about 4.9%
# MITF inh conf: human MITF inhibition, confirmation | AID 1259372 | inhibition, % at 2.6 µM | AlphaScreen MITF homodimerization, biotin/His-MITF beads | 16% of 4,700 active | shares compounds with MITF inh;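 active means inhibition above a cutoff derived from the DMSO control wells, cut at about 28% in these data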;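 further: inhibitors lower the bead chemiluminescence by keeping MITF from dimerizing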
# AS interf DR: counter-screen: compounds optically interfering with AlphaScreen; shares compounds with MITF inh; AlphaScreen optical interference counterscreen, cell-free; IC50, µM; 6% of 480 active; AID 1259373; call rule not given here
# AS interf ctr: optically interferes with AlphaScreen signal. shares compounds with MITF inh. LysRS AlphaScreen counterscreen, signal interference, triplicate. inhibition, % at 2.6 µM. 7.6% of 4,700 active. AID 1259376;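 active means inhibition above a cutoff derived from the DMSO control wells, cut at about 30% in these data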
# Hits are given with their value; . = inactive; / = not tested or not shown; ! = a repeat was not active. This is a sample that favours compounds with a hit; in the whole collection about 3.5% have one here.
SMILES,FBW7 act,MITF inh,TEAD-YAP block,GPR151 activ,MITF inh conf,AS interf ctr,others
O=C(c1ccc(F)cc1)N1CCN(Cc2ccccc2[N+](=O)[O-])CC1,.,55,.,.,.,.,
O=C(Nc1ccc2c(c1)OCO2)c1ccc2nc(Nc3nccc4ccccc34)sc2c1,.,.,.,.,/,/,
COC(=O)c1ccc(NC(=O)C(C)(C)Oc2ccc(Cl)cc2)cc1,.,.,.,.,/,/,
O=C(Nc1ccc(-c2nc3ccccc3s2)cc1)c1ccc(-c2cccc(Cl)c2)o1,.,.,.,.,/,/,
CCOC(=O)N/N=C(\CC)c1ccc(OC(F)F)cc1,.,.,.,.,/,/,
COc1ccc(CN2CCN(Cc3ccccc3Br)CC2)cc1OC,.,.,.,.,/,/,
COc1ccc(C(=O)/C=C/Nc2ccc(C(=O)O)cc2)cc1OC,.,.,.,.,/,/,
CN(CCc1ccccn1)C(=O)c1ccccc1,.,60,.,.,.,.,
Cc1cccc(N=c2c([N+](=O)[O-])nn(-c3ccc(Cl)cc3)n2O)c1,.,78,.,.,.,.,
c1ccc(Nc2cc(N3CCN(c4ccccn4)CC3)ncn2)cc1,.,.,.,.,/,/,
Cc1cccc2cc(CN(C(=O)N(C)C)C3CCCC3)c3nnnn3c12,.,.,.,.,/,/,
C/C=C\C1=C(C(=O)O)N2C(=O)C(NC(=O)C(N)c3ccc(O)cc3)C2SC1 (stereo not drawn),.,51,.,.,28,.,AS interf DR=.
COc1ccc(NC(=O)c2sc3nc4c(cc3c2N)C(=O)CCC4)c(OC)c1,.,.,.,.,/,/,
Cc1ccc(CN2CCN(CC3CC4C=CC3C4)CC2)cc1 (stereo not drawn),.,74,.,.,.,.,
COc1ccc(CN2CCN(Cc3ccco3)CC2)cc1OC,.,71,.,.,.,.,
O=C(Nc1ccc(Br)cn1)c1cc(F)c(F)cc1Cl,.,.,.,.,/,/,
COc1cc(OC)c(OC)cc1CN1CCN(C(=O)c2cccc(Cl)c2)CC1,.,.,.,.,/,/,
CN1CCN(Cc2ccc(-c3ccccc3)cc2)CC1,.,61,.,.,.,.,
COc1ccc(OC)c(NC(=O)c2c(NCc3ccc(OC)c(OC)c3OC)sc3c2CCCC3)c1,.,.,.,.,/,/,
CCOc1ccc(NC(=O)N2CCN(c3ccc(C(C)=O)cc3)CC2)cc1,.,.,.,.,/,/,
CC(C(=O)N1CCCCC1)N(C)CC(=O)Nc1ccc(F)c(F)c1F (stereo not drawn),.,69,.,.,.,.,
Nc1ccc2oc(-c3ccc(Cl)c(Cl)c3)nc2c1,.,.,.,.,/,/,
O=C(N/N=C/c1ccc(O)cc1O)c1ccc(O)cc1,.,.,.,.,/,/,
O=C(OC[C@@H]1CCCN2CCCC[C@H]12)c1cc(F)ccc1F,.,.,.,.,/,/,
Cc1ccc2occ(CN3CCC4(CC3)CC4C(=O)Nc3ccc(F)c(F)c3)c(=O)c2c1 (stereo not drawn),.,73.7,.,.,.,.,
SMILES,FBW7 act,MITF inh,TEAD-YAP block,GPR151 activ,MITF inh conf,AS interf ctr,others
Clc1cc2c(c3ncccc13)OCN(Cc1ccccn1)C2,.,114.5,.,.,65.1,87.8,
CC1=C(C(=O)OC2CCCCC2)C(c2ccc(OCc3ccccc3)cc2)NC(=O)N1 (stereo not drawn),.,55,.,.,.,.,
CCN(CC)c1ccc2cc(-c3nnc(Nc4ccc(OC)c(OC)c4)s3)c(=O)oc2c1,.,.,.,.,/,/,
COc1ccc(-c2ncc3ccccn23)cc1OC,.,70.0,.,.,.,36.2,
O=c1cc(CSc2nncs2)nc2ccc(Br)cn12,.,.,.,.,/,/,
O=C(CNCCCO)Nc1ccccc1N1CCCCC1,.,57,.,.,.,.,
COc1ccc(CN2CCN(Cc3cc(OC)c(OC)cc3[N+](=O)[O-])CC2)c(OC)c1,.,80,.,.,.,.,
O=C(CNCc1cccnc1)Nc1ccc2c(c1)OCO2,.,59,.,.,.,.,
Cc1cc(C(N)=O)c(C)n1CCCn1ccnc1,.,76,.,.,.,.,
COc1ccc(CNc2cc(C)nc(-c3ccccc3)n2)cc1,.,.,.,.,/,/,
Cc1ccccc1CN1CCC(N2CCC(C(=O)N3CCCC3)CC2)CC1,.,.,.,.,/,/,
Cc1csc(-c2cc3ccccc3oc2=O)n1,.,66.7,.,.,.,.,
Cc1cccc(NCc2ccccc2O)c1C,.,.,.,.,/,/,
O=C(O)c1cccc2c1NC(c1ccccc1)C1CC=CC21 (stereo not drawn),.,.,.,.,/,/,
O=C1NC(=O)C(Cc2ccccc2)(C2CCN(C(=O)Cc3ccsc3)CC2)N1 (stereo not drawn),.,.,.,.,/,/,
COc1ccc(Br)cc1CN(CCc1ccc2c(c1)OCO2)Cc1cccnc1,.,52,.,.,.,.,
CCOc1ccc(OCC(=O)Nc2ccccc2CC)cc1,.,.,.,.,/,/,
CN(CCc1ccccn1)Cc1ccc(F)cc1,.,78,.,.,33,.,AS interf DR=.
COc1ccccc1/C=C(/C(=O)OCC(N)=O)c1ccccc1,.,.,.,.,/,/,
FC(F)(F)c1ccccc1CN1CCN(Cc2ccc(Br)cc2)CC1,.,82,.,.,.,.,
O=C(Nc1nnc(SCc2ccccc2)s1)c1cccs1,.,.,.,.,/,/,
CC1CCCC(C)N1C(=O)c1cc2n(n1)C(C(F)(F)F)CC(c1ccc(Cl)c(Cl)c1)N2 (stereo not drawn),.,59,.,.,.,.,
COc1ccc(OC)c(CN2CCC(C(=O)NCC3CCCO3)CC2)c1 (stereo not drawn),.,54,.,.,.,.,
CN1CCN(C(=O)C2CCCN(S(=O)(=O)N3CCCCC3)C2)CC1 (stereo not drawn),.,65,.,.,.,.,
COc1ccccc1NC(=O)CCSCCC(=O)Nc1ccccc1OC,.,.,.,.,/,/,
SMILES,FBW7 act,MITF inh,TEAD-YAP block,GPR151 activ,MITF inh conf,AS interf ctr,others
C/C(CC(=O)Nc1ccc(Nc2ccccc2)cc1)=N\NC(=O)Cc1ccccc1,.,.,.,.,/,/,
C/C(CC(=O)NC(C)c1ccccc1)=N\NC(=O)C(c1ccccc1)c1ccccc1 (stereo not drawn),.,.,.,.,/,/,
CCNc1cc(C)nc(N2CCN(C(=O)c3cccc(OC)c3)CC2)n1,.,59,.,.,.,.,
O=C(Nc1ccc(Cl)c(Cl)c1)C1C2CC/C=C\CCC21 (stereo not drawn),.,.,.,.,/,/,
CC(C)c1ccc(N2C(=O)NC(=O)/C(=C/c3ccc(O)cc3)C2=O)cc1,.,.,.,.,/,/,
COc1cc([N+](=O)[O-])ccc1N/C=C/C(=O)c1ccc(Cl)cc1,.,.,.,.,/,/,
CCOc1ccc(OCCCNC(C)(C)C)cc1,.,69,.,.,.,.,
COc1ccccc1/C=C/CN1CC(C)OC(C)C1 (stereo not drawn),.,52.9,.,.,.,.,
COc1ccc(CN2CCN(C3CCCC3)CC2)c(OC)c1,.,65.8,.,.,.,.,
CCOC(=O)C(=Cc1ccc(OC)cc1)C(=O)OCC,.,.,.,.,/,/,
COC(=O)CC1=NN(c2nc3ccccc3[nH]2)C(=O)C1,.,79,.,.,70,97,
CCOC(=O)c1ccccc1NC(=O)C(C)N(c1ccc(Cl)cc1)S(C)(=O)=O (stereo not drawn),.,.,.,.,/,/,
